# Out of some 220,000 compounds screened, about 750 (0.34%) were called active. Only a selection was taken, and actives are over-represented in it overall. A number with no mark means an inactive call. Cut-off read from the data, not from the text of the source: active = response below about 60% or above about 140%; inactive = in between.
# Biological target: Guanine nucleotide-binding protein G(o) subunit alpha (Homo sapiens) (UniProt P09471)
# Experiment: RGS8-Galphao binding modulators, primary screen, biochemical, multiplexed bead flow cytometry (AID 1423);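 note: Galphao activated as the GDP aluminium fluoride complex binding bead-coupled RGS8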
# Conditions: at 10 µM, actives lie on both sides
# Sequence of Guanine nucleotide-binding protein G(o) subunit alpha (Homo sapiens) (P09471 whole entry, looked up): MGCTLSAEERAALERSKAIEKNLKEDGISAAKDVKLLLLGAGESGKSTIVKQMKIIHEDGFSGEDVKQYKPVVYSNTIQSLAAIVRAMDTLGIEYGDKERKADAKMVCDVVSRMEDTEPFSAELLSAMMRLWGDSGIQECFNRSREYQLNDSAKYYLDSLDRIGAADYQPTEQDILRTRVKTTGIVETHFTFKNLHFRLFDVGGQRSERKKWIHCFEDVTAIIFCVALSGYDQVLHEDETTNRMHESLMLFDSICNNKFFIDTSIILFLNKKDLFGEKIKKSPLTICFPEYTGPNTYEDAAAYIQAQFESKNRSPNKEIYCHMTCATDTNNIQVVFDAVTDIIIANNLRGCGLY
row,Structure (SMILES),response (percent of control binding)
1,COc1ccc(C2C(C#N)=C(N)N(c3ncn[nH]3)C3=C2C(=O)CCC3)cc1 (configuration not stated),100%
2,CC[C@H]1OC(=O)[C@H](C)[C@@H](O[C@H]2C[C@@](C)(OC)[C@@H](O)[C@H](C)O2)[C@H](C)[C@@H](O[C@@H]2O[C@H](C)C[C@H](N(C)C)[C@H]2O)[C@](C)(O)C[C@@H](C)[C@@H]2N[C@@H](COCCOC)O[C@H]([C@H]2C)[C@]1(C)O,85.8%
3,O=C(CN1CCOCC1)Nc1ccccc1,145% [activator] (active)
4,CS(=O)(=O)N(Cc1ccccc1)c1ccc(C(=O)NN=C2CCCCCC2)cc1,103%
5,CCCCC(CC(C)O)c1n[nH]c(=S)n1-c1ccccc1 (configuration not stated),108%
6,CCn1c(CNS(=O)(=O)c2ccc(Cl)cc2)n[nH]c1=S,100%
7,O=S(=O)(c1ccc(Br)cc1)c1nc(-c2ccccc2)oc1NCc1cccnc1,103%
8,CCn1c(CSCc2c(Cl)cccc2Cl)n[nH]c1=S,55.5% (active)
9,O=C(OCC1O[C@@H](OC(=O)c2cc(O)c(O)c(O)c2)[C@@H](OC(=O)c2cc(O)c(O)c(O)c2)[C@@H](OC(=O)c2cc(O)c(O)c(O)c2)[C@@H]1OC(=O)c1cc(O)c(O)c(O)c1)c1cc(O)c(O)c(O)c1 (some centres not stated),46.9% (active)
10,O=S(=O)(c1ccccc1)N(CC(O)CN1CCCCC1)c1ccccc1 (configuration not stated),101%
11,Cc1ccc(S(=O)(=O)N2CCOCC2)cc1C(=O)NC(=S)N(Cc1ccccc1)C(C)C,96.3%
12,CC(=O)c1cc2c(cc1NC(=O)CN1CCCCCC1)OCO2,111%
13,Cc1ccc(OCC(O)CN2CCN(CC(O)COc3ccc(C)cc3Cl)CC2)c(Cl)c1 (configuration not stated),165% [activator] (active)
14,COc1ccc(N2C(=O)CNC2=S)cc1,102%
15,C[C@@H]1NC(=O)c2cc([N+](=O)[O-])cc(F)c2NCCC[C@@H](C(N)=O)NC(=O)[C@H](CC(N)=O)NC1=O,100%
16,COc1cc(OC)nc(NC(=O)CCl)n1,100%
17,O=C(CN1CCCCCC1)N1c2ccccc2Sc2ccc(C(F)(F)F)cc21,107%
18,CCOc1cc(NC(=O)c2ccccn2)c(OCC)cc1NC(=O)c1ccc(OC)cc1,103%
19,Cc1cc2nc(C)n(CCCNC(=O)Nc3ccccc3)c2cc1C,170% [activator] (active)
20,O=C(COC(=O)c1ccc[nH]c1=O)Nc1ccc2c(c1)OC(F)(F)O2,104%
21,Cc1ccccc1Cn1nc(C)c(NC(=O)C(F)(F)F)c1C,106%
22,COc1cc(C2C(C(=O)c3ccc(C)o3)=C(O)C(=O)N2CCc2ccccc2)ccc1O (configuration not stated),101%
23,COc1ccc(C(=O)NNC(=O)c2cc(C)[nH]n2)cc1,121%

row,Structure (SMILES),response (percent of control binding)
1,CN1CCN(C2=NCCO2)CC1,100%
2,Cn1cc(CCC(=O)N2CCCC(C(=O)c3ccc(C(C)(C)C)cc3)C2)cn1 (configuration not stated),98.1%
3,COc1ccc(NC(=S)N2CCc3cc(OC)c(OC)cc3C2)cc1,103%
4,CCCCCN(C(=O)NC(=O)Nc1cccc(C)c1C)S(C)(=O)=O,102%
5,COc1ccc(NC(=S)NCC2CCN(c3ccc(OC)cc3)C2)cc1 (configuration not stated),97.5%
6,O=C(Nc1nnc(Cc2ccc(Cl)cc2)s1)c1ccncc1,101%
7,S=c1[nH]nc(CSCc2ccc(Cl)cc2Cl)n1-c1ccccc1,92.7%
8,O=C(CN1CCOCC1)Nc1c(Cl)cc(Cl)cc1Cl,96%
9,O=C(CC1SC(=Nc2ccccc2F)N(CCN2CCOCC2)C1=O)Nc1ccc(F)cc1F (configuration not stated),97.3%
10,Cc1ccc(NC(=O)NCC(c2cccnc2)N2CCOCC2)cc1 (configuration not stated),103%
11,Cc1noc(C)c1S(=O)(=O)N(C)Cc1ccccc1,98%
12,Cc1ccc(N(CC(O)CN2CCCC2)S(=O)(=O)c2ccccc2)cc1 (configuration not stated),97.6%
13,COc1cc(C2/C(=C(\O)c3ccc4c(c3)CC(C)O4)C(=O)C(=O)N2Cc2ccco2)ccc1O (configuration not stated),12.8% (active)
14,Cc1nc(Nc2ccc(S(=O)(=O)N3CCCC3)cc2)c2nnn(Cc3ccccc3)c2n1,101%
15,CCOC(=O)c1c(/N=C/C2C(=O)CC(C)(C)CC2=O)sc(C)c1C,113%
16,CC(=O)c1ccc(N=C2SCCCN2C(=O)C2CCCCC2)cc1,95.4%
17,CCNC(=O)NC(=O)C(C)OC(=O)C1CCN(S(=O)(=O)c2ccccc2F)CC1 (configuration not stated),106%
18,O=C(COc1ccccc1)N1CCc2ccccc2C1,101%
19,O=C1C2C3C=CC(C4CC34)C2C(=O)N1c1nccs1 (configuration not stated),101%
20,Cn1nc(-c2ccccc2)c(CO)c1Sc1ccccc1,95.1%
21,COc1ccc(N=C(C)c2sc3ccccc3c2O)cc1,97.2%
22,O=C(N/N=C/c1cccc([N+](=O)[O-])c1)c1ccncc1,99.5%
23,COc1ccc(OC)c(/C=N/NC(=O)CSc2nnc(C)n2-c2ccccc2)c1,95.2%

row,Structure (SMILES),response (percent of control binding)
1,Cc1ccc(C(=O)C(=S)N2CCOCC2)cc1,110%
2,Cc1cc(NC(=O)COc2ccc(Cl)cc2Cl)n(CCC#N)n1,99.5%
3,CC(C)(C)CN1C(=O)C(=O)NC[C@H]1Cc1cccc2ccccc12,96.5%
4,COc1ccc(C2=NOC(COC(=O)c3ccc4ccccc4n3)C2)cc1 (configuration not stated),101%
5,Cc1ncn2cc(-c3ccc(Cl)cc3Cl)[nH]c(=O)c12,102%
6,COc1ccccc1-n1c(-c2cc(-c3ccco3)[nH]n2)n[nH]c1=S,6.3% (active)
7,NS(=O)(=O)c1ccc(CCNC(=O)c2ccc(Cl)cc2[N+](=O)[O-])cc1,102%
8,Cc1ccc(N2C(=O)C3CC3C2=O)cc1 (configuration not stated),101%
9,Nc1nnn(CC(=O)N/N=C/c2ccccc2)n1,99.3%
10,NC(=O)C1(N2CCCCC2)CCN(C(=S)Nc2ccc(Cl)cc2)CC1,129%
11,COc1ccc(C(=O)COC(=O)COc2ccc(C)c(C)c2)cc1,102%
12,Cc1ccc(Cn2ccc(NC(=O)c3cc(C(C)C)on3)n2)cc1,55.8% (active)
13,CC(NC(=O)C1CCC(CNc2c(N3CCOCC3)c(=O)c2=O)CC1)c1ccccc1 (configuration not stated),99.7%
14,COc1cc(/C=C(/NC(=O)c2ccc(Cl)cc2Cl)C(=O)O)cc(OC)c1OC,75.5%
15,O=C(COc1nc2ccccc2nc1N1CCOCC1)NCC(F)(F)F,86%
16,O=C(CSc1ccccc1)Nc1ccc(C(=O)Nc2cccc(O)c2)cc1,109%
17,COc1ccc(CCC(=O)OCC(=O)Nc2ccc(C)c(S(=O)(=O)N(C)C)c2)cc1,57.7% (active)
18,O=C(Cn1nnc(N2CCCCC2)n1)c1ccc(Cl)c(Cl)c1,97.6%
19,COc1ccccc1CCNC(=O)CSc1nnc2ccc(-c3cccnc3)nn12,92.2%
20,CC(=O)n1cc([C@@H]2C=C(C(=O)N3CCN(Cc4ccc5c(c4)OCO5)CC3)O[C@H](OCc3ccc(CO)cc3)C2)c2ccccc21,102%
21,CN(C)S(=O)(=O)c1cccc(NC(=O)COC(=O)/C=C/c2cccs2)c1,102%
22,CCOc1ccccc1NC(=O)c1cc(S(=O)(=O)N2CCC3(CC2)OCCO3)ccc1F,33% (active)
23,O=C(CCCl)Nc1ccc(S(=O)(=O)NCc2ccco2)cc1,98.5%

row,Structure (SMILES),response (percent of control binding)
1,COc1ccc(CNC(=O)C2CCC(CNc3c(N4CCOCC4)c(=O)c3=O)CC2)cc1 (configuration not stated),103%
2,O=C(CCSc1ccccc1)N1CCN(c2ccccc2F)CC1,99.9%
3,Cc1ccc(N2C(=O)C3C(c4ccccc4)(C2=O)C3(c2ccccc2)c2ccccc2)cc1 (configuration not stated),23.3% (active)
4,CC(NC(=O)COC(=O)C1CCN(S(=O)(=O)c2ccccc2C(F)(F)F)CC1)c1ccccc1 (configuration not stated),148% [activator] (active)
5,COc1ccc(-c2nc3cnccn3c2NC(C)(C)CC(C)(C)C)cc1O,98.8%
6,COc1ccc(COCC(O)CN2CCC(C(N)=O)CC2)cc1 (configuration not stated),104%
7,CCOC(=O)C1=C(c2ccccc2)N=C2SCC(=O)N2C1c1ccc(O)c(OC)c1 (configuration not stated),144% [activator] (active)
8,O=C1CCC(=O)N(O)CCCCCNC(=O)CCC(=O)N(O)CCCCCNC(=O)CCC(=O)N(O)CCCCCN1,55.9% (active)
9,Cc1cc(C)cc(N(C(C)C(=O)Nc2c(C)n(C)n(-c3ccccc3)c2=O)S(C)(=O)=O)c1 (configuration not stated),104%
10,COc1cc(/C=C/C(=O)N2c3ccccc3Sc3ccc(C(F)(F)F)cc32)cc(OC)c1OC,101%
11,Cc1ccc(Cn2c(SCC(=O)N/N=C/c3ccccc3OCC(=O)O)nc3ccccc32)cc1,104%
12,Cc1nc(N2CCOCC2)nc2c1CCCC2,99.2%
13,Cc1c(C(=O)Nc2ccccc2Cl)oc2ccc(S(=O)(=O)N3CCC4(CC3)OCCO4)cc12,105%
14,Cc1ccc(C)c(NC(=O)c2ccc(OC(=O)c3ccco3)cc2)c1,102%
15,Cc1nnc(-c2ccc(Oc3ccc(C)c(C)c3)c([N+](=O)[O-])c2)o1,99.2%
16,O=C(COC(=O)/C(=C/c1cccs1)c1cccs1)NCc1ccccc1Cl,85.8%
17,Cc1nc2cc(NC(=O)NC3CC3)ccc2n1C,103%
18,COc1cc(C(=O)NCc2ccc(-n3cccc3)cc2)cc(OC)c1OC,103%
19,COCCCN1C(=O)C(=O)/C(=C(/O)c2ccc3c(c2)CC(C)O3)C1c1cccnc1 (configuration not stated),89.7%
20,COc1cc(OC)cc(C(=O)NCCSCc2ccco2)c1,97.9%
21,O=C(Cn1nnc(-c2ccccc2)n1)N/N=C/c1ccc(-c2ccc(Cl)cc2)o1,101%
22,N=C1C(=O)OCC1c1ccccc1NC(=O)CN1CCCCC1 (configuration not stated),100%
23,O=C(Oc1cccc(N2C(=O)C3C4c5ccccc5C(c5ccccc54)C3C2=O)c1)c1ccco1 (configuration not stated),102%
